PubChem BioAssay
Active and inactive are the calls of the source.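 How the source made its calls, unless noted: active means visual image review flags a hit and inhibition of aggregation exceeds 20%; inconclusive means visual hit but inhibition at or below 20%; inactive means no hit on visual image review.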

Assay: inhibitors of TNFa-induced NFkB p65 translocation, primary screen, imaging, HUVEC, MLSMR starter and 10KST1 sets (AID 438;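 active means inhibition above 20% together with a positive visual image hit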;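 further: compound added about 3h40 before a 20 min TNFalpha stimulation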;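 on inhibition: signal is the nuclear over cytoplasmic p65 intensity ratio per well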)
Conditions: HUVEC TNFa-induced p65 nuclear translocation; cell count: measured here: nuclei count (cytotoxicity indicator), at 2.08 µM; inhibition: at 2 µM, stronger effect = higher value, 0% TNFa-plus-vehicle, 100% no-TNFa wells

Structure (SMILES)	inhibition	cell count
COc1ccc(C(=O)N2CCSC2=S)cc1OC	-19.3% (inactive)	677
CCN(Cc1ccccc1)C(c1ccncc1)c1nnnn1C(C)(C)C (stereo not given)	11.6% (inactive)	618
CC(C)CCNC(=O)C1CCN(C(=O)N(C)C)CC1	7% (inactive)	556
CN1CCN(CC(=O)N2c3ccccc3C(C)(c3ccccc3)CC2(C)C)CC1 (stereo not given)	2.9% (inactive)	352
O=C(Nc1ccccc1N1CCOCC1)c1ccc2ccccc2n1	-21.6% (inactive)	589
CCOC(=O)N1CCN(c2cc(=O)n(-c3ccccc3Cl)c(=O)[nH]2)CC1	-7.4% (inactive)	553
COCCN1CCN(c2c(C)c(C)nc3cc(-c4cccc(OC)c4)nn23)CC1	-6.1% (inactive)	367
CCN(CCNC(=O)C1CCN(S(C)(=O)=O)CC1)c1ccccc1	3.8% (inactive)	395
CCN(CC)S(=O)(=O)c1ccc2c(c1)nc(SCC(=O)NC1CC1)n2-c1ccccc1OC	-14.3% (inactive)	531
CCCOC(=O)c1[nH]c2c(c1C)C(=O)CC(c1ccc(OC)c(OC)c1)C2 (stereo not given)	-2.8% (inactive)	235

Assay: inhibitors of mutant huntingtin aggregation, primary screen, imaging, exon1htt(103Q)mCFP cells, high-content imaging (AID 483);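 further: compound exposure lasted 3 days before fixation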;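 on nuclei count: percent of the per-plate median nuclei count of sample wells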
Conditions: exon1htt(103Q)mCFP cell line, aggregate imaging, at 2 µM; inhibition of aggregation: stronger effect = higher value; nuclei count: measured here: cell count, toxicity

Structure (SMILES)	inhibition of aggregation	nuclei count
C/C(Nc1cccc(F)c1)=C(/C#N)C(N)=O	1.6% (inactive)	104%
Cc1cc(C(F)(F)F)nc(SCC(=O)NC2=NC(=O)C(C)S2)n1 (stereo not given)	4.5% (inactive)	109%
Cn1c(CCNC(=O)c2ccco2)nc2cc(NC(=O)C3CCCCC3)ccc21	8.3% (inactive)	91.1%
Cc1nn(C(=O)c2ccc3c(c2)OCO3)c(N)c1-c1ccccc1	11.7% (inactive)	91.3%
Cc1c(C)[n+](=O)c2c(n1[O-])CCCCC2	10.6% (inactive)	81.3%
Cc1cc(C(=O)CSc2nc3ccccc3[nH]2)c(C)n1C	7.6% (inactive)	113%
COc1ccc(C(=O)NCCn2ccc3ccccc32)c(OC)c1	0.8% (inactive)	80.1%
O=C(CCSc1nccn1Cc1ccccc1)N1CCOCC1	-9.1% (inactive)	93.1%
c1ccc(Cn2nnc3c(N4CCCCCC4)ncnc32)cc1	35.8% (inactive)	76.5%
O=C(Nc1ccc(NC(=O)c2ccco2)nc1)c1cccnc1	-0.5% (inactive)	93.2%
COc1ccc(-c2noc(COc3ccc(C)c(C)c3)n2)cc1OC	8.8% (inactive)	97.9%
Nc1ncnc(Nc2ccccc2C(F)(F)F)n1	-11.5% (inactive)	100%
O=C(COc1ccccc1Cl)NCc1ccco1	7.5% (inactive)	92.3%
COC(=O)c1ccccc1NC1c2ccccc2C(=O)N1c1cccnc1 (stereo not given)	-10.5% (inactive)	100%
Cc1ccc2cc(C#N)c(NCCCNC(=O)C3CCCO3)nc2c1 (stereo not given)	-8.8% (inactive)	82.7%
Cc1nnc(NC(=O)c2ccco2)s1	-21.8% (inactive)	107%
CCCCC(CC)CNC(=O)C1CCCN(S(=O)(=O)c2cnc[nH]2)C1 (stereo not given)	2.1% (inactive)	75.2%
CC(C)CNC(=O)c1ccccc1NC(=O)c1ccc(CN2CCOCC2)cc1	4% (inactive)	93.4%
O=C(NCC(c1cccnc1)N1CCN(c2ccc(F)cc2)CC1)c1ccc(F)cc1 (stereo not given)	-9.9% (inactive)	84%
CCOC(=O)N1CCN(C(=O)COc2ccc(S(=O)(=O)NC3CCCCC3)cc2C)CC1	-14.2% (inactive)	105%

Structure (SMILES)	inhibition of aggregation	nuclei count
O=C(OCC#CCSc1nc2ccccc2s1)c1ccco1	-8.9% (inactive)	116%
COC(=O)c1cccc(NC(=O)CSc2nnc(COc3ccc(C#N)cc3)n2-c2ccccc2)c1	-5.1% (inactive)	91.2%
Cc1ccc2c(c1)C(O)(CC(=O)c1ccc3c(c1)OCO3)C(=O)N2 (stereo not given)	-46.3% (inactive)	93.9%
Cc1ccc(NCC(O)C(O)C(O)CO)cc1C (stereo not given)	1.3% (inactive)	115%
CCCc1nc(NCc2ccncc2)c2nnn(Cc3ccccc3F)c2n1	-40.7% (inactive)	116%
CCCC1c2ccc(C)n2CCN1C(=O)Nc1ccccc1Cl (stereo not given)	-6.4% (inactive)	100%
CCCCC(O)(C(NC=O)C(=O)OC)C(F)(F)F (stereo not given)	12.7% (inactive)	67.6%
O=C1c2ccccc2C(Nc2cccnc2)N1Cc1ccccc1Cl (stereo not given)	-13.6% (inactive)	105%
CC(Sc1nnnn1C)C(=O)Nc1ccc(Oc2ccccc2)cc1 (stereo not given)	-25.9% (inactive)	105%
COc1ccccc1NC(=O)CSc1nnnn1-c1ccc2c(c1)OCO2	21.1% (inactive)	88.6%
COc1ccc(C(=O)N2CCSC2=S)cc1OC	-13.4% (inactive)	97.5%
CCN(Cc1ccccc1)C(c1ccncc1)c1nnnn1C(C)(C)C (stereo not given)	-32% (inactive)	122%
CC(C)CCNC(=O)C1CCN(C(=O)N(C)C)CC1	13.3% (inactive)	53.8%
CN1CCN(CC(=O)N2c3ccccc3C(C)(c3ccccc3)CC2(C)C)CC1 (stereo not given)	-16.5% (inactive)	74.1%
O=C(Nc1ccccc1N1CCOCC1)c1ccc2ccccc2n1	-18.1% (inactive)	92.8%
CCOC(=O)N1CCN(c2cc(=O)n(-c3ccccc3Cl)c(=O)[nH]2)CC1	12.5% (inactive)	84.2%
COCCN1CCN(c2c(C)c(C)nc3cc(-c4cccc(OC)c4)nn23)CC1	-9.2% (inactive)	80.5%
CCN(CCNC(=O)C1CCN(S(C)(=O)=O)CC1)c1ccccc1	-13.1% (inactive)	113%
CCN(CC)S(=O)(=O)c1ccc2c(c1)nc(SCC(=O)NC1CC1)n2-c1ccccc1OC	9.5% (inactive)	109%
CCCOC(=O)c1[nH]c2c(c1C)C(=O)CC(c1ccc(OC)c(OC)c1)C2 (stereo not given)	2.4% (inactive)	101%
